# Measurements as given in article PMC5540273 (PLoS ONE, 2017).
# Several values for one entry are separate records, joined by “and”; a condition that tells them apart may be missing. Equal values may be shown once. Read-outs that look alike come from different tables or passages of the source.
# Tests used:
# [1] = test system: EPHB2; conditions: concentration: 1 μM, replicates: in singlicate; n = 1
# [2] = test system: EPHB3; conditions: concentration: 1 μM, replicates: in singlicate, n = 1
# [3] = test system: EPHB4; conditions: concentration: 1 μM, replicates: in singlicate, n = 1
# [4] = test system: EPHB6; conditions: concentration: 1 μM, replicates: in singlicate, n = 1
# [5] = test system: ERBB2; conditions: concentration: 1 μM, replicates: in singlicate, n = 1
# [6] = test system: ERBB3; conditions: concentration: 1 μM, replicates: in singlicate, n = 1
# [7] = test system: ERBB4; conditions: concentration: 1 μM, replicates: in singlicate, n = 1
# [8] = test system: T1, ERK1; conditions: concentration: 1 μM, replicates: in singlicate; n = 1
# T1 construct: gene MAPK3
# [9] = test system: T2, ERK2; conditions: concentration: 1 μM, replicates: in singlicate; n = 1
# T2 construct: gene MAPK1
# [10] = test system: T3, ERK3; conditions: concentration: 1 μM, replicates: in singlicate, n = 1
# T3 construct: gene MAPK6
# [11] = test system: T4, ERK4; conditions: concentration: 1 μM, replicates: in singlicate; n = 1
# T4 construct: gene MAPK4
# [12] = test system: T5, ERK5; conditions: concentration: 1 μM, replicates: in singlicate; n = 1
# T5 construct: gene MAPK7
# [13] = test system: T6, ERK8; conditions: concentration: 1 μM, replicates: in singlicate, n = 1
# T6 construct: gene MAPK15
# [14] = test system: ERN1; conditions: concentration: 1 μM, replicates: in singlicate; n = 1
# [15] = test system: T7, FAK; conditions: concentration: 1 μM, replicates: in singlicate; n = 1
# T7 construct: gene PTK2
# [16] = test system: FER; conditions: concentration: 1 μM, replicates: in singlicate, n = 1
# [17] = test system: FES; conditions: concentration: 1 μM, replicates: in singlicate, n = 1
# [18] = test system: FGFR1; conditions: concentration: 1 μM, replicates: in singlicate; n = 1
# [19] = test system: FGFR2; conditions: concentration: 1 μM, replicates: in singlicate; n = 1
# [20] = test system: FGFR3; conditions: concentration: 1 μM, replicates: in singlicate, n = 1
# 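Further: KINOMEscan kinase panel screen.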
compound,measurement,setting,value
O=c1cc(N2CCOCC2)nc2n(Cc3cccc(Cl)c3)ccn12 [GSK2296823],%Inh,[1],0%
same,%Inh,[2],15%
same,%Inh,[3],9%
same,%Inh,[4],56%
same,%Inh,[5],0%
same,%Inh,[6],0%
same,%Inh,[7],100%
same,%Inh,[8],0%
same,%Inh,[9],0%
same,%Inh,[10],0%
same,%Inh,[11],7%
same,%Inh,[12],0%
same,%Inh,[13],38%
same,%Inh,[14],0%
same,%Inh,[15],0%
same,%Inh,[16],3%
same,%Inh,[17],0%
same,%Inh,[18],0%
same,%Inh,[19],14%
same,%Inh,[20],24%
Cn1cc(-c2ccc3c(c2)CCN3C(=O)Cc2cccc(C(F)(F)F)c2)c2c(N)ncnc21 [GSK2606414],%Inh,[1],0%
same,%Inh,[2],0%
same,%Inh,[3],0%
same,%Inh,[4],18%
same,%Inh,[5],0%
same,%Inh,[6],0%
same,%Inh,[7],0%
same,%Inh,[8],0%
same,%Inh,[9],0%
same,%Inh,[10],2%
same,%Inh,[11],7%
same,%Inh,[12],0%
same,%Inh,[13],23%
same,%Inh,[14],21%
same,%Inh,[15],0%
same,%Inh,[16],0%
same,%Inh,[17],0%
same,%Inh,[18],20%
same,%Inh,[19],0%
same,%Inh,[20],0%
COc1ccc(Nc2nccc(N3CCC(NC(=O)c4cccc(NC(C)=O)c4)C3)n2)cc1 (centres unmarked) [GSK1379732],%Inh,[1],8%
same,%Inh,[2],1%
same,%Inh,[3],11%
same,%Inh,[4],16%
same,%Inh,[5],52%
same,%Inh,[6],30%
same,%Inh,[7],0%
same,%Inh,[8],0%
same,%Inh,[9],0%
same,%Inh,[10],5%
same,%Inh,[11],7%
same,%Inh,[12],0%
same,%Inh,[13],5%
same,%Inh,[14],0%
same,%Inh,[15],0%
same,%Inh,[16],12%
same,%Inh,[17],0%
same,%Inh,[18],0%
same,%Inh,[19],37%
same,%Inh,[20],19%
CCCc1ccc(S(=O)(=O)NC2CCN(c3ccnc(Nc4ccc(OC)cc4)n3)C2)cc1 (centres unmarked) [GSK1379737],%Inh,[1],10%
same,%Inh,[2],5%
same,%Inh,[3],7%
same,%Inh,[4],31%
same,%Inh,[5],36%
same,%Inh,[6],0%
same,%Inh,[7],24%
same,%Inh,[8],0%
same,%Inh,[9],0%
same,%Inh,[10],79%
same,%Inh,[11],17%
same,%Inh,[12],0%
same,%Inh,[13],0%
same,%Inh,[14],0%
same,%Inh,[15],0%
same,%Inh,[16],12%
same,%Inh,[17],0%
same,%Inh,[18],0%
same,%Inh,[19],0%
same,%Inh,[20],0%
CSc1ccc(NC2=C(c3ccccc3Cl)C(=O)NC2=O)cc1 [SB-342411],%Inh,[1],15%
same,%Inh,[2],0%
same,%Inh,[3],3%
same,%Inh,[4],18%
same,%Inh,[5],0%
same,%Inh,[6],0%
same,%Inh,[7],0%
same,%Inh,[8],5%
same,%Inh,[9],0%
same,%Inh,[10],0%
same,%Inh,[11],9%
same,%Inh,[12],0%
same,%Inh,[13],0%
same,%Inh,[14],9%
same,%Inh,[15],0%
same,%Inh,[16],5%
same,%Inh,[17],0%
same,%Inh,[18],11%
same,%Inh,[19],4%
same,%Inh,[20],26%
C[C@H]1CC[C@@H](C(=O)Nc2ccccc2)CN1c1cc(-c2ccc3c(N)n[nH]c3c2)nc(N)n1 [GSK2283293],%Inh,[1],0%
same,%Inh,[2],24%
same,%Inh,[3],12%
same,%Inh,[4],13%
same,%Inh,[5],25%
same,%Inh,[6],0%
same,%Inh,[7],39%
same,%Inh,[8],0%
same,%Inh,[9],2%
same,%Inh,[10],4%
same,%Inh,[11],29%
same,%Inh,[12],0%
same,%Inh,[13],0%
same,%Inh,[14],0%
same,%Inh,[15],0%
same,%Inh,[16],3%
same,%Inh,[17],9%
same,%Inh,[18],0%
same,%Inh,[19],5%
same,%Inh,[20],0%
Fc1cccc(COc2ccc(Nc3ncnc4nn5ccccc5c34)cc2Cl)c1 [GW689066],%Inh,[1],0%
same,%Inh,[2],16%
same,%Inh,[3],0%
same,%Inh,[4],1%
same,%Inh,[5],98.2%
same,%Inh,[6],27%
same,%Inh,[7],95.2%
same,%Inh,[8],0%
same,%Inh,[9],0%
same,%Inh,[10],0%
same,%Inh,[11],0%
same,%Inh,[12],0%
same,%Inh,[13],0%
same,%Inh,[14],0%
same,%Inh,[15],0%
same,%Inh,[16],16%
same,%Inh,[17],0%
same,%Inh,[18],0%
same,%Inh,[19],12%
same,%Inh,[20],3%
Clc1cc(Nc2ncnc3cc[nH]c23)ccc1OCc1ccccn1,%Inh,[1],15%
same,%Inh,[2],21%
same,%Inh,[3],25%
same,%Inh,[4],35%
same,%Inh,[5],100%
same,%Inh,[6],24%
same,%Inh,[7],73%
same,%Inh,[8],0%
same,%Inh,[9],18%
same,%Inh,[10],0%
same,%Inh,[11],27%
same,%Inh,[12],13%
same,%Inh,[13],6%
same,%Inh,[14],47%
same,%Inh,[15],8%
same,%Inh,[16],1%
same,%Inh,[17],22%
same,%Inh,[18],5%
same,%Inh,[19],8%
same,%Inh,[20],17%
Cl.c1ccc(Cn2ncc3cc(Nc4ncnc5ccccc45)ccc32)cc1 [GW273749],%Inh,[1],0%
same,%Inh,[2],0%
same,%Inh,[3],10%
same,%Inh,[4],31%
same,%Inh,[5],100%
same,%Inh,[6],68%
same,%Inh,[7],96.2%
same,%Inh,[8],0%
same,%Inh,[9],0%
same,%Inh,[10],57%
same,%Inh,[11],35%
same,%Inh,[12],0%
same,%Inh,[13],0%
same,%Inh,[14],34%
same,%Inh,[15],0%
same,%Inh,[16],13%
same,%Inh,[17],0%
same,%Inh,[18],0%
same,%Inh,[19],0%
same,%Inh,[20],0%
COc1ccc(-c2nc3n(c2-c2ccncc2)CCC3)cc1 [SKF-104493],%Inh,[1],0%
same,%Inh,[2]; 1 µM,10% and 4%
same,%Inh,[3]; 1 µM,16% and 11%
same,%Inh,[4]; 1 µM,8% and 0%
same,%Inh,[5]; 1 µM,0% and 29%
same,%Inh,[6]; 1 µM,0% and 8%
same,%Inh,[7]; 1 µM,29% and 18%
same,%Inh,[8],0%
same,%Inh,[9],0%
same,%Inh,[10]; 1 µM,0% and 9%
same,%Inh,[11],0%
same,%Inh,[12],0%
same,%Inh,[13]; 1 µM,6% and 11%
same,%Inh,[14],0%
same,%Inh,[15],0%
same,%Inh,[16]; 1 µM,0% and 33%
same,%Inh,[17]; 1 µM,10% and 0%
same,%Inh,[18],0%
same,%Inh,[19],0%
same,%Inh,[20]; 1 µM,0% and 9%
